Source: PubChem (National Center for Advancing Translational Sciences (NCATS))
miR-21 reporter – qHTS Assay for Modulators of miRNAs and/orActivators of miR-21. Potency, µM (top dose mostly 38.3 µM), actives largely listed as activators. HeLa miR-21 FLuc reporter, luciferase, 48 h. 340,000 tested, under 10 active;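 further: miR-21 action dims this reporter so a rising signal means less miR-21 action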
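HeLa cells endogenously expressing miR-21, stably carrying CMV-driven firefly luciferase with a downstream miR-21 binding site, 2000 cells/well. Titrations up to approximately 40 uM, 48 hours; luciferase luminescence read.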
TDP1 cell noCPT – qHTS for Inhibitors of human tyrosyl-DNA phosphodiesterase 1 (TDP1): qHTS in cells in absence of CPT | DT40 Tdp1-/- hTDP1 cells, no CPT, ATP luminescence, 48 h | Potency, µM (top dose mostly 46.2 µM), usual class: inhibitors | 420,000 tested, 15% active | AID 686978, 2013; further: nearly all actives have a fitted effect of over 55% in size
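Seeded 400 DT40-hTDP1 cells/well (vehicle DMSO, no 20 nM CPT); pinned compounds; ≥48 hr at 37 °C; CellTiter-Glo luminescence as viability measure.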
uPA generation – qHTS for Inhibitors of Cell Surface uPA Generation. cell surface uPA generation assay, qHTS. Potency, µM (doses to about 38.3 µM), hits mostly inhibitors. 330,000 tested, 0.31% active. AID 540303, 2011; active means well fitted inhibition curve with a large enough effect; inconclusive means small, poorly fitted or top-dose-only effect; inactive means no such curve, though single readings can be large or run the other way; tested in mouse RAW 264.7 cells; further: nearly all actives have a fitted effect of over 55% in size
TDP1 block – qHTS Assay for Inhibitors of Tyrosyl-DNA Phosphodiesterase (TDP1) | recombinant TDP1, AlphaScreen DNA substrate cleavage | Potency, µM (series often up to 130 µM), hits mostly inhibitors | 350,000 tested, 0.28% active; further: nearly all actives have a fitted effect of over 40% in size
Target sequence (Q9NUW8 whole entry, looked up): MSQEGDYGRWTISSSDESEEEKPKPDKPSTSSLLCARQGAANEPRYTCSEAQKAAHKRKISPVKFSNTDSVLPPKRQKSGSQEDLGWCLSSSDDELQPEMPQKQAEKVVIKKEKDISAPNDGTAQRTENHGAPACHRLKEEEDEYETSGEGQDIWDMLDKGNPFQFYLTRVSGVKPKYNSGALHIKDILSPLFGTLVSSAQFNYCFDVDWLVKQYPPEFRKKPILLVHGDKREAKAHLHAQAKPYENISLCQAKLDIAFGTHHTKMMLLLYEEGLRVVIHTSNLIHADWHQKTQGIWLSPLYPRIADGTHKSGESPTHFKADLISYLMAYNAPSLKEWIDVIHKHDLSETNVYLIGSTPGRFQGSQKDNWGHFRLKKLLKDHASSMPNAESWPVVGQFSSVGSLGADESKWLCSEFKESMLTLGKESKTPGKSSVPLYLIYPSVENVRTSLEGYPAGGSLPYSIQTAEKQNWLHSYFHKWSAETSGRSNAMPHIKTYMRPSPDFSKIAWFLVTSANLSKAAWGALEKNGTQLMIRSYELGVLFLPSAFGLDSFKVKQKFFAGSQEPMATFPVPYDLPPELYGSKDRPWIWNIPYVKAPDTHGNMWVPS
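Signal: AlphaScreen proximity between streptavidin donor and anti-FITC acceptor beads on intact substrate. Reaction: Tdp1 1 nM, substrate 15 nM final, 5 min RT after 15 min compound preincubation.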
DT40 TDP1 CPT – qHTS for Inhibitors of human tyrosyl-DNA phosphodiesterase 1 (TDP1): qHTS in cells in presence of CPT; chicken DT40 Tdp1-/-;hTDP1 cells + 20 nM CPT, ATP luminescence, 48 h; Potency, µM (titrated, usually from 46.2 µM), usual class: inhibitors; 420,000 tested, 12% active; AID 686979, 2013; further: nearly all actives have a fitted effect of over 55% in size
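Chicken DT40 Tdp1-/- cells stably complemented with human TDP1 were seeded at 400 cells/well in medium containing 20 nM camptothecin, exposed to pin-transferred compounds, and grown at 37 °C for at least 48 hr. Viability was read as ATP luminescence.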
Hits are given with their value; 0 = inactive; ? = inconclusive; - = no result shown; [ ] = dose if it differs, or a comment. A selection: hits, their analogues and other compounds. The true share with any hit is near 16%. Unless noted, the call rests on the fitted dose curve; in most records, active means well fitted curve in the direction sought with a large enough effect; inconclusive means small, poorly fitted or top-dose-only effect, or another doubt; inactive means no such curve, though single readings can be large; an effect the other way counts as inactive or inconclusive.

SMILES	miR-21 reporter	TDP1 cell noCPT	uPA generation	TDP1 block	DT40 TDP1 CPT
COc1ccc(C)cc1NC(=O)NC(C)c1c(-n2cccc2)sc(C)c1C (configuration not stated)	0	?	-	0	?
CCOc1ccc(NC(=O)CSc2cn(CC(=O)N3CCCCCC3)c3ccccc23)cc1	0	?	-	0	23µM
O=C(c1ccc2nc(-c3ccco3)c(-c3ccco3)nc2c1)N1CCN(c2ncccn2)CC1	0	?	0	-	?
COC(=O)C1(CC2CC(c3ccc(Cl)cc3)=NO2)CCN(C(=O)OC(C)(C)C)CC1 (configuration not stated)	-	20.6µM	0	0	25.9µM
CC(C)C[C@H](NC(=O)c1nc[nH]c1C(=O)NC(c1ccccc1)c1ccccc1)C(=O)OC(C)(C)C	0	18.4µM	?	0	4.11µM
COc1cccc(CNC(=O)c2cccc(S(=O)(=O)N3CCN(c4ccc(F)cc4)CC3)c2)c1	-	?	0	-	?
COc1cc(CNC(=O)c2sc3ncccc3c2-n2cccc2)cc(OC)c1OC	?	10.3µM	-	0	18.4µM
O=C(CSc1nnc(-c2cccnc2)o1)NNC(=O)c1ccc(Br)cc1	0	0	0	-	0
CCn1c(CNC(=O)c2cccc(C)c2)nnc1SCC(=O)Nc1nnc(C)s1	0	0	0	0	0
COc1ccccc1CNC(=O)c1cccc(S(=O)(=O)N2CCN(c3ccc(F)cc3)CC2)c1	-	12µM	0	0	?
Cc1c(C(=O)NCC2CCCO2)oc2ccc3c(c12)C(=O)CC(C)(C)O3 (configuration not stated)	0	?	0	0	0
CCCCCCCCCCCCCCCCCCN(CCCCCCCCCCCCCCCCCC)c1ccc(/C=C/c2ccnc3ccccc23)cc1	-	0	-	-	0
O=C(Nc1ccc(Br)c(Br)c1)C1CCCO1 (configuration not stated)	-	0	0	-	0
CC(Oc1cccc(Cl)c1)C(=O)Nc1cc(Cl)ccc1N1CCOCC1 (configuration not stated)	-	?	0	0	21µM
CCc1nc2c(OCc3cc(Cl)cc(Cl)c3)cccn2c1N(C)C(=O)c1ccc(OC)cc1	-	16µM	-	-	18µM
O=C(NC1CCCCC1)C(c1ccc2ncccc2c1)N(Cc1ccccc1)C(=O)c1cccs1 (configuration not stated)	0	18µM	0	0	?
COc1ccc2nc(NC(=O)C3CCCN(S(=O)(=O)c4cccs4)C3)sc2c1 (configuration not stated)	0	18µM	0	0	?
Cc1ccc(O)c(-c2n[nH]c3c2C(c2ccc(F)cc2)N(Cc2ccco2)C3=O)c1 (configuration not stated)	0	?	-	0	?
CCn1c2ccccc2c2nnc(SCC(=O)OCN3C(=O)c4ccccc4C3=O)nc21	0	0	0	0	0
Cc1ccc(S(=O)(=O)c2nnn3c2nc(NC2CCN(Cc4ccccc4)CC2)c2ccccc23)cc1C	0	5.8µM	0	0	12µM
COc1cccc(CN(C)C(=O)c2cccc(S(=O)(=O)N3CCN(c4ccccc4)CC3)c2)c1OC	-	8.2µM	?	-	18µM
Cc1ccc(Nc2nnc(SCC(=O)c3ccc(Br)s3)s2)c(C)c1	0	?	0	0	0
COc1ccccc1CCNC(=O)c1cccn1-c1nnc(N2CCCC2)s1	0	?	-	0	?
CCC(=O)N1CCc2cc(S(=O)(=O)CCC(=O)Nc3ccc(OC(F)(F)F)cc3)ccc21	0	23µM	-	0	23µM
COc1ccc(C(=O)N2CCc3cc4c(cc3C2C)OCCCO4)cc1 (configuration not stated)	0	20.6µM	0	-	20.6µM
SMILES	miR-21 reporter	TDP1 cell noCPT	uPA generation	TDP1 block	DT40 TDP1 CPT
CC(=O)CSc1nsc(SCC(C)=O)c1C#N	0	18.4µM	0	0	18.4µM
COc1cccc(CNC(=O)c2ccc3c(c2)nc2n3CCCCC2)c1OC	0	?	-	0	0
COc1ccc(NC(=O)/C(C#N)=C/c2ccc(Sc3nncn3C)c([N+](=O)[O-])c2)cc1	0	26µM	0	0	16µM
CC(C)(C)C(=O)CSc1nc(N)cc(=O)[nH]1	0	0	0	0	0
CCOc1ccc(CCNC(=O)c2sc3ncccc3c2-n2c(C)ccc2C)cc1	?	14.6µM	-	0	13µM
COc1cccc(CN(C)CC(=O)N2CCN(S(=O)(=O)c3ccccc3)CC2)c1	-	0	-	-	0
CC(C)NC(=O)C1CCN(C(=O)c2cc3sccc3n2Cc2ccc(F)cc2)CC1	0	7.3µM	?	0	6.5µM
CCN(CC)S(=O)(=O)c1cccc(NC(=O)c2ccc(SC)cc2OC)c1	0	7.31µM	0	0	25.9µM
COc1ccc(S(=O)(=O)N(C(=O)c2ccncc2)c2ccc3oc(C)c(C(C)=O)c3c2)cc1	?	2.31µM	-	-	3.66µM
COc1ccc(-c2csc(C(NC(C)=O)c3cccc(F)c3)n2)cc1 (configuration not stated)	-	16µM	-	-	?
OCc1cnc(SCc2ccccc2F)n1Cc1ccc(F)cc1	0	?	-	0	?
CN1CCN(C(=O)CCc2ccc(S(=O)(=O)NC3CCCCC3)cc2)CC1	0	0	0	0	0
CC(C)CC(=O)NC(=S)Nc1ccc(N2CCCC2)c(Cl)c1	0	0	0	0	0
COc1ccc(OC)c(C(=O)CN2C(=O)N(c3cc(C)cc(C)c3)S(=O)(=O)c3ccccc32)c1	0	0	-	0	0
Cc1cc(=O)oc2cc(OCC(=O)Nc3c(Cl)cccc3C(F)(F)F)ccc12	0	13µM	0	0	?
Cc1cccc(-c2nnc(-c3cccc(NC(=O)Cc4cccs4)c3)o2)c1	0	14.6µM	0	0	18.4µM
Cc1cc2nc(-c3ccc(SCc4ccccc4C#N)nc3)[nH]c2cc1C	0	15.8µM	0	0	?
CCc1ccccc1Nc1nn2c(=O)c3ccc(C(=O)NC(C)c4ccccc4)cc3nc2s1 (configuration not stated)	0	15µM	-	0	15µM
C#CCOCCOCCOCCNc1nc(N2CCOCC2)nc(N2CCN(C(=O)CCCCCCCCCCNC(=O)[C@@H]([C@H](C)O)n3cc(C)nn3)CC2)n1	-	16.4µM	0	0	?
Cc1cccc(CSc2nc3cccnc3n2Cc2ccc(C(=O)NCc3cccs3)cc2)c1	0	?	-	0	?
COC(=O)N/N=C/c1cc(N=Nc2ccccc2Cl)ccc1O	0	?	?	0	?
COc1ccc(OC)c(S(=O)(=O)n2cnc3cc(C)c(C)cc32)c1	0	?	0	0	?
Cc1ccc(S(=O)(=O)N2CCCCC2)cc1NC(=O)CCNC(=O)c1ccc([N+](=O)[O-])cc1	-	16.4µM	0	0	23.1µM
CC(=O)Nc1cc(NC(C)=O)cc(C(=O)N2CCCC3CCCCC32)c1 (configuration not stated)	0	0	0	-	0
COC(=O)c1sc(C(F)(F)F)c(-c2ccccc2)c1S(=O)(=O)N1CCCC1	0	0	0	0	0
